Results taken from a collection of fitness landscapes (doi:10.1126/science.1257360).
In all, about 140,000 sequences were measured (“enrichment ratio after two sorts for PhoP signalling”: median about 0, highest 2% from about 11 on). Shown is part of a subset that was picked to be rich in the highest values.

B1: PhoQ; a variant is named by its letters at X, in order, P23837 (parent)
chain: MKKLLRLFFPLSLRVRFLLATAAVVLVLSLAYGMVALIGYSVSFDKTTFRLLRGESNLFYTLAKWENNKLHVELPENIDKQSPTMTLIYDENGQLLWAQRDVPWLMKMIQPDWLKSNGFHEIEADVNDTSLLLSGDHSIQQQLQEVREDDDDAEMTHSVAVNVYPATSRMPKLTIVVVDTIPVELKSSYMVWSWFIYVLSANLLLVIPLLWVAAWWSLRPIEALAKEVRELEEHNRELLNPATTRELTSLVRNLNRLLKSERERYDKYRTTLTDLTHSLKTPLXXLQXXLRSLRSEKMSVSDAEPVMLEQISRISQQIGYYLHRASMRGGTLLSRELHPVAPLLDNLTSALNKVYQRKGVNISLDISPEISFVGEQNDFVEVMGNVLDNACKYCLEFVEISARQTDEHLYIVVEDDGPGIPLSKREVIFDRGQRVDTLRPGQGVGLAVAREITEQYEGKIVAGESMLGGARMEVIFGRQHSAPKDE

Variants of: B1
Assay: enrichment ratio after two sorts for PhoP signalling (ratio (wild type AVST 3.29)); higher = more functional
Conditions: with PhoP (E. coli)

| Variant | enrichment ratio |
| --- | --- |
| QTPA | ≤ 0.25 |
| PSTY | ≤ 0.25 |
| DPTW | ≤ 0.25 |
| RMLN | ≤ 0.25 |
| HIRM | ≤ 0.25 |
| KYCT | ≤ 0.25 |
| SRCT | ≤ 0.25 |
| SECT | 24.6 |
| SLCT | 19.2 |
| TECT | 5.22 |
| SACT | 14 |
| WLCT | ≤ 0.25 |
| IACT | ≤ 0.25 |
| PLCT | ≤ 0.25 |
| HEHS | ≤ 0.25 |
| NPLN | ≤ 0.25 |
| KDNG | ≤ 0.25 |
| TGQY | 5.59 |
| SYEM | ≤ 0.25 |
| LFDK | ≤ 0.25 |
| LFMM | ≤ 0.25 |
| YGQR | ≤ 0.25 |
| GNTT | 2.98 |

| Variant | enrichment ratio |
| --- | --- |
| GELT | 11.2 |
| GETA | ≤ 0.25 |
| GEYI | ≤ 0.25 |
| GEAS | 9.56 |
| GEGD | ≤ 0.25 |
| GEAT | 14.1 |
| GEYT | 0.289 |
| GETT | 16.2 |
| GEAA | 11.4 |
| GENY | ≤ 0.25 |
| GEAY | 23.4 |
| MCVP | ≤ 0.25 |
| LYDV | ≤ 0.25 |
| WERP | ≤ 0.25 |
| FGLD | ≤ 0.25 |
| WHSD | ≤ 0.25 |
| PARG | ≤ 0.25 |
| SKNV | ≤ 0.25 |
| KDFC | ≤ 0.25 |
| ATMG | 16.2 |
| ATMV | 9.43 |
| ATTG | 12 |
| ATCV | 15.4 |

| Variant | enrichment ratio |
| --- | --- |
| TTTG | 7.1 |
| ATCG | 16.1 |
| ATVG | 6.86 |
| AICG | 8.42 |
| ATIV | 8.37 |
| ITCG | ≤ 0.25 |
| YTTG | ≤ 0.25 |
| ATPI | 8.1 |
| HMVR | ≤ 0.25 |
| PPPT | ≤ 0.25 |
| HYAC | ≤ 0.25 |
| MRCY | ≤ 0.25 |
| ALEK | ≤ 0.25 |
| QMAV | ≤ 0.25 |
| HMTD | ≤ 0.25 |
| LMTS | 0.708 |
| YCYV | ≤ 0.25 |
| SCYS | 0.535 |
| QMGG | ≤ 0.25 |
| LLQC | ≤ 0.25 |
| ATGD | ≤ 0.25 |
| ATYD | ≤ 0.25 |
| ATPW | ≤ 0.25 |

| Variant | enrichment ratio |
| --- | --- |
| ATMW | 26.9 |
| ATPL | 5.31 |
| ATCK | 3.27 |
| ATMD | 27.9 |
| ATCI | 12.5 |
| ATNL | 5.25 |
| ATCA | 5.9 |
| ATCL | 18.6 |
| ATHW | ≤ 0.25 |
| WGSP | ≤ 0.25 |
| HYYD | ≤ 0.25 |
| WSIS | ≤ 0.25 |
| ITGG | ≤ 0.25 |
| MSAK | ≤ 0.25 |
| EGWA | ≤ 0.25 |
| DSML | ≤ 0.25 |
| IFTF | ≤ 0.25 |
| PWYL | ≤ 0.25 |
| ADCW | ≤ 0.25 |
| YTCW | ≤ 0.25 |
| ATCW | 11.3 |
| HMKN | ≤ 0.25 |
| NKTY | ≤ 0.25 |

| Variant | enrichment ratio |
| --- | --- |
| AQAY | 15.2 |
| ANYI | ≤ 0.25 |
| ANAY | 36.4 |
| AKAY | 13.6 |
| AHAY | 1.08 |
| AIAY | 6.61 |
| NQAY | ≤ 0.25 |
| ANNY | 6.43 |
| AQYI | ≤ 0.25 |
| CPSL | ≤ 0.25 |
| QEVG | ≤ 0.25 |
| FDGF | ≤ 0.25 |
| HSWS | ≤ 0.25 |
| NKSN | ≤ 0.25 |
| WFED | ≤ 0.25 |
| WRFE | ≤ 0.25 |
| IQAV | ≤ 0.25 |
| NVMV | ≤ 0.25 |
| ITCH | ≤ 0.25 |
| GTCH | 4.08 |
| TTCH | 15 |
| SHCH | 16 |
| YTCH | 0.285 |

| Variant | enrichment ratio |
| --- | --- |
| SHMH | 3 |
| THCH | 5.09 |
| SLCH | 11.6 |
| STCH | 12.6 |
| WLCH | ≤ 0.25 |
| CTCH | ≤ 0.25 |
| KLCH | ≤ 0.25 |
| DCLL | ≤ 0.25 |
| YWMV | ≤ 0.25 |
| YISQ | 0.456 |
| YEYI | ≤ 0.25 |
| RIQD | ≤ 0.25 |
| APKL | ≤ 0.25 |
| KTLD | ≤ 0.25 |
| QTQN | ≤ 0.25 |
| LCCT | ≤ 0.25 |
| EDCL | ≤ 0.25 |
| KEMG | ≤ 0.25 |
| NIQL | ≤ 0.25 |
| QEQL | ≤ 0.25 |
| SIQL | 13.1 |
| SMQL | 12.1 |
| KYQL | ≤ 0.25 |

| Variant | enrichment ratio |
| --- | --- |
| SGQL | 12 |
| SQQL | 2.28 |
| STQL | 17.1 |
| SAQL | 9.87 |
| YTQL | ≤ 0.25 |
| SLQL | 5.85 |
| QLRC | ≤ 0.25 |
| KRKR | ≤ 0.25 |
| YDDH | ≤ 0.25 |
| EAQW | ≤ 0.25 |
| TNTD | ≤ 0.25 |
| TNTK | ≤ 0.25 |
| TNTH | 1.01 |
| TNIC | ≤ 0.25 |
| TNNK | ≤ 0.25 |
| TNTS | 13.4 |
| TNTI | 15.8 |
| TNTC | 11.6 |
| TNTA | 10.1 |
